Screening results from PubChem.
PP5 primary – PP5 (human) phosphatase inhibition. 320,000 tested, 0.18% active. purified PP5c, OMFP substrate fluorescence. P53041. inhibition, % at 6.7 µM. AID 1987;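 active means inhibition above the campaign's mean inhibition across all tested compounds plus 3 SD, cut at about 9.5% in these data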;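 further: 0% = DMSO only and 100% = 100 µM cantharidin control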
SKKanGAS inh – blocks kanamycin growth of S. pyogenes SKKanGAS strain; AID 1662; 300,000 tested, 1.3% active; inhibition, % at 7.5 µM; BacTiter-Glo, 6 h;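 active means mean replicate score, as percent of positive control median, at least 50; inconclusive means mean below 50 but one replicate at or above 50; inactive means mean and every replicate below 50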;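 further: strain carries kanamycin resistance gene driven by streptokinase promoter and grows in 40 µg/ml kanamycin; loss of luminescence reflects streptokinase promoter inhibition or plain growth inhibition; 0% = median of DMSO wells and 100% = positive control at its reference dose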
CSC inhib – cancer stem cell inhibition; cancer stem cell-like cells viability, luminescence; inhibition, % at 7.5 µM; 300,000 tested, 1.1% active; in the data active means inhibition above about 75%; inconclusive means no clear call, values can overlap the other calls; tested in HMLE shEcad cells
Beta apoptosis – blocks beta cell apoptosis; INS-1E cytokine-induced death, ATP luminescence, 48 h; percent of positive-control rescue, neutral wells zero; protection from apoptosis, % (test concentration not listed); 300,000 tested, 0.8% active; AID 435005;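 active means Every replicate reaches about 75%, or at least half do and their mean reaches it too, limit read from the data; inconclusive means At least half of replicates reach the limit but their mean does not; inactive means Under half of replicates reach the limit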;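 further: 0% = cytokine-treated negative control wells and 100% = positive control rescue; higher means more ATP so stronger rescue from cytokine killing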
PP1 counter – blocks human PP1-alpha phosphatase, a PP5 counter-screen | P62136 | purified PP1alpha, OMFP fluorescence | inhibition, % at 6.7 µM | 320,000 tested, 0.9% active;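 active means inhibition above the mean inhibition of all tested compounds plus 3 SD, computed separately for each screening campaign, cut at about 15% in these data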
Target sequence (P62136 whole entry, looked up): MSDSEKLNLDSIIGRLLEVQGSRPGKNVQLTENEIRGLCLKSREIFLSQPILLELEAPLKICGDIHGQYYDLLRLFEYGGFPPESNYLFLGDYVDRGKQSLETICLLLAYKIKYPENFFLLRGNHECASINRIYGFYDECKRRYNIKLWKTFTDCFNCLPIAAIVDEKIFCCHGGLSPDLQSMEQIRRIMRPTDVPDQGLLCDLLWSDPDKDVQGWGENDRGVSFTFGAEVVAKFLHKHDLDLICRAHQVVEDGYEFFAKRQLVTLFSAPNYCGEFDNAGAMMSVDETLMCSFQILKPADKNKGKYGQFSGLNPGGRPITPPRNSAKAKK
* hit, by the source's call; ? = inconclusive; nt = no result given. Compounds with a hit are over-represented: about 3.1% of the library has one in this group of screens.

SMILES | PP5 primary | SKKanGAS inh | CSC inhib | Beta apoptosis | PP1 counter
CC(=O)c1cccc(S(=O)(=O)N2CCCC(c3nc4c(nnn4Cc4ccc(C)cc4)c(=O)[nH]3)C2)c1 (stereo not given) | -0.4 | 21.5 | 6.4 | 6.2 | 7.6
Cc1cc(Br)ccc1NC(=O)CN(C)C(=O)Cn1c(=O)cnc2ccccc21 | 1.4 | -4.0 | nt | 0.5 | -3.6
COc1ccc(CSc2n[nH]c(C)n2)cc1[N+](=O)[O-] | 0.1 | -5.3 | -6.6 | -5.2 | 0.1
COCCCNc1ncnc2ccc(C)cc12 | 1.2 | 3.8 | -12.8 | 63.1 | -2.2
CCCCNC(=O)COC(=O)c1cc(C)oc1C | 0.8 | -3.5 | 3.3 | -2.5 | 2.0
CCN(CC)c1nc(NN)nc(Nc2ccc(C)c(Cl)c2)n1 | 0.2 | 104.5* | 33.0 | 29.8 | 6.2
COc1ccc(Cn2c(C3CCCCC3)nc3c(c(=O)c4ccccc4n3C)c2=O)cc1 | 1.4 | 70.5* | 36.2 | 19.4 | 11.6
CCCCC1=CC2=C(c3ccco3)C(=O)C(C)(OC(=O)c3ccc(OC)cc3)C(=O)C2=CN1Cc1ccc2c(c1)OCO2 (stereo not given) | 1.6 | 2.5 | -3.0 | -0.5 | 24.1*
COc1ccc(C(=O)NC(=S)NNC(=O)c2ccc(NC(=O)C(C)C)cc2)cc1 | 0.7 | 56.8* | 11.8 | 12.3 | 0.5
S=C(Nc1cc(Cl)ccc1Oc1ccccc1)N1CCN(c2ccccn2)CC1 | nt | 4.4 | 14.5 | 7.2 | nt
CCOC(=O)c1sc(NC(=O)c2cc(-c3ccccc3C)nc3ccccc23)c(C#N)c1C | 0.4 | 51.2* | 88.7* | 39.0 | -1.2
CCOC(=O)C(=O)NNc1ccc(C)cc1 | -4.4 | -1.6 | 102.2* | -7.8 | -1.7
CCOC(=O)c1sc(NC(=O)Nc2ccccc2)cc1C | 3.0 | -25.9 | 33.1 | 15.6 | 2.9
COc1ccc(-c2nn(-c3ccccc3)cc2C(=O)NC(=S)NNC(=O)c2ccncc2)cc1 | 2.7 | 88.9* | 22.6 | 27.7 | 14.0
S=C(c1ccc(N2CCCC2)c(Br)c1)N1CCCCC1 | -1.3 | 7.7 | nt | -0.5 | 0.8
CC(OC(=O)/C(C#N)=C/c1ccc(N(C)C)cc1)C(=O)N(C)Cc1ccccc1 (stereo not given) | 2.0 | 5.6 | -3.5 | -5.1 | 0.6
CCC[C@@H](CN1CCC[C@H]1CN1C(N)=NC[C@@H]1Cc1ccccc1)N1C[C@@H](Cc2ccccc2)N(CCCC2CCCC2)C1=N | nt | nt | 4.3 | -2.5 | nt
COc1cc(/C=N\Nc2nc3ccccc3[nH]2)cc(OC)c1OC | 1.5 | 93.6* | 6.0 | 12.5 | 1.5
O=C1CCC(C(=O)N2CCCCCC2)CN1Cc1cccc(C(F)(F)F)c1 (stereo not given) | -0.3 | 10.7 | -11.8 | -3.7 | -3.1
Cc1cc(C)cc(OCCNC(=O)c2ccc(Br)cc2)c1 | 2.1 | -7.6 | -2.7 | -5.1 | 7.1
O=C(CSc1nc2ccccc2c(=O)n1CCCN1CCOCC1)Nc1cccc(S(=O)(=O)N2CCCCCC2)c1 | 4.3 | 4.7 | -6.8 | 5.1 | 1.6
COc1ccc(C2(C)NC(=O)N(CC3CCCCC3)C2=O)cc1 (stereo not given) | -0.6 | -9.1 | -5.3 | -20.1 | 2.3
Cc1ccccc1/C=N/Nc1ccnc2cc(Cl)ccc12 | 1.6 | -28.1 | 83.6* | 95.3* | 4.5
Nc1ncccc1OCc1ccc(Cl)c(Cl)c1 | -1.1 | -2.5 | 27.1 | 4.9 | -1.6
CCOC(=O)c1c(CSc2nc(C)cc(C)c2C#N)n(C)c2cc(Br)c(OC(C)=O)cc12 | 0.9 | 2.8 | 5.9 | 111.1* | -5.4
SMILES | PP5 primary | SKKanGAS inh | CSC inhib | Beta apoptosis | PP1 counter
O=C1CC(NS(=O)(=O)c2ccccc2)CN1c1ccc2c(c1)OCCO2 (stereo not given) | -0.1 | -7.6 | -11.4 | nt | -0.6
CCOC(=O)C(=Cc1ccc(F)cc1)C(=O)OCC | -7.5 | -4.1 | 95.8* | -16.0 | -3.8
CCC(=O)Nc1cc(C(=O)O)ccc1Sc1ccccc1 | -2.1 | 14.0 | -6.9 | -3.2 | 16.7*
C=CCn1cnc2c(c1=O)c1nc3ccccc3nc1n2/N=C/c1cc(OC)c(OC)c(OC)c1 | -1.4 | 40.0 | 40.8 | 102.1* | -3.0
COc1ccc(N=Nc2cc(-c3ccccc3)ccc2O)cc1 | -0.5 | 55.8* | 19.2 | -8.4 | -7.7
O=[N+]([O-])c1ccc(Cl)c(S(=O)(=O)Nc2ccc(S(=O)(=O)N3CCOCC3)cc2)c1 | 1.4 | 0.2 | 7.3 | 4.1 | 1.4
CCc1ccc(C(=O)NNc2cc(Cl)cc(Cl)c2)cc1 | 1.2 | 11.7 | 20.1 | 0.7 | 0.6
